Test results from PubChem BioAssay (Tox21).
Several values for one entry are separate records, joined by “and”; a condition that tells them apart may be missing. Equal entries are not always repeated. Some structures have more than one record in an assay (separate samples or runs), and their calls can disagree. Activity calls are given as the source filed them. Where a call stands in place of a potency, no number is given. Unless noted, the call rests on the fitted dose curve; in most records, active means well fitted curve in the direction sought with a large enough effect in the repeat runs; inconclusive means weak or mixed curves; inactive means no such curve, though single readings can be large; an effect the other way counts as inactive or inconclusive.

Legend:
[1] = qHTS assay to identify small molecule antagonists of the thyroid receptor (TR) signaling pathway - cell viability counter screen (AID 743064); further: nearly all actives have a fitted effect of over 50% in size; further: potency means the concentration at half of the fitted maximal effect
Method in brief: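 Fluorescence from CellTiter-Fluor, added after 23.5 h exposure at 37 °C, reported viability of GH3.TRE-Luc cells co-treated with compound and 1 nM T3. Measured in the same wells as the luciferase TR readout.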

[2] = qHTS assay to identify small molecule antagonists of the thyroid receptor (TR) signaling pathway (AID 743065); further: nearly all actives have a fitted effect of over 55% in size; further: potency means the concentration at half of the fitted maximal effect
Method in brief: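 GH3.TRE-Luc rat pituitary cells carrying two TR response elements driving luciferase were plated for 4 h, given compound plus 1 nM T3 (final), and incubated 23.5 h at 37 C. ONE-Glo luminescence measured reporter inhibition; CellTiter-Fluor fluorescence tracked cytotoxicity.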

[3] = test system: thyroid hormone receptor (rat, GH3 cells); assay: qHTS assay to identify small molecule agonists of the thyroid receptor (TR) signaling pathway (AID 743066; calls by dose curve)
[4] = biological target: Estrogen receptor (Homo sapiens) (UniProt P03372); assay: qHTS assay to identify small molecule antagonists of the estrogen receptor alpha (ER-alpha) signaling pathway (AID 743069; active means well fitted curve in the direction sought with a large enough effect in the signal ratio in the repeat runs, not every such curve was filed as active; inconclusive means weak or mixed curves, or effect the other way; inactive means no such curve, though single readings can be large or run the other way; the % refers to the signal ratio; further: potency means the concentration at half of the fitted maximal effect)
Method in brief: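 HEK293 cells stably carrying an ER-alpha-UAS-bla beta-lactamase reporter were pre-cultured overnight in 2% charcoal-stripped FBS medium. Test compounds in DMSO were added together with 17beta-estradiol for 18 hr at 37C. Read-out was fluorescence after 2 hr with LiveBLAzer B/G FRET substrate at room temperature.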

[5] = qHTS assay to identify small molecule antagonists of the estrogen receptor alpha (ER-alpha) signaling pathway - cell viability counter screen (AID 743074; calls by dose curve; further: nearly all actives have a fitted effect of over 45% in size; further: potency means the concentration at half of the fitted maximal effect)
[6] = biological target: Estrogen receptor (Homo sapiens) (UniProt P03372); assay: qHTS assay to identify small molecule agonists of the estrogen receptor alpha (ER-alpha) signaling pathway (AID 743075; calls by dose curve; further: potency means the concentration at half of the fitted maximal effect)
[7] = biological target: Estrogen receptor (Homo sapiens) (UniProt P03372); assay: qHTS assay to identify small molecule agonists of the estrogen receptor alpha (ER-alpha) signaling pathway using the BG1 cell line (AID 743079); further: nearly all actives have a fitted effect of over 20% in size; further: potency means the concentration at half of the fitted maximal effect
[8] = qHTS assay to identify small molecule antagonists of the estrogen receptor alpha (ER-alpha) signaling pathway using the BG1 cell line - cell viability counter screen (AID 743081);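 further: compound given together with 17beta-estradiol as the ER stimulus; series mostly up to about 70 µM; nearly all actives have a fitted effect of over 45% in size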
[9] = biological target: Aromatase (Homo sapiens) (UniProt P11511); assay: qHTS assay to identify aromatase inhibitors (AID 743083); further: nearly all actives have a fitted effect of over 55% in size; further: potency means the concentration at half of the fitted maximal effect
[10] = qHTS assay to identify aromatase inhibitors - cell viability counter screen (AID 743084);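 further: cells stimulated with testosterone during compound exposure; nearly all actives have a fitted effect of over 55% in size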; further: potency means the concentration at half of the fitted maximal effect
[11] = qHTS assay to identify small molecule that activate the aryl hydrocarbon receptor (AhR) signaling pathway - cell viability counter screen (AID 743086);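 further: HepG2 liver cells carrying the AhR DRE luciferase reporter; series mostly up to about 70 µM; nearly all actives have a fitted effect of over 45% in size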
Method in brief: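 HepG2-AhR-luc (HG2L7.5c1) cells, 4000/well, were preincubated 5 h at 37C, exposed to compound in qHTS format for 24 hr at 37C, then given CellTiter-Fluor for 30 min; viability was read as fluorescence in the reporter wells.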

[12] = biological target: Peroxisome proliferator-activated receptor gamma (Homo sapiens) (UniProt P37231); assay: qHTS assay to identify small molecule agonists of the peroxisome proliferator-activated receptor gamma (PPARg) signaling pathway (AID 743094; active means well fitted activation curve with a large enough effect in the signal ratio in the repeat runs, not every such curve was filed as active; inconclusive means weak or mixed curves, or effect the other way; inactive means no such curve, though single readings can be large or run the other way; the % refers to the signal ratio)
Method in brief: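 Stably transfected HEK293H cells (GeneBLAzer PPARg UAS-bla) were incubated with test substances for 17 h at 37C after a 5 h pre-incubation; beta-lactamase activity was then detected by FRET substrate fluorescence.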

[13] = biological target: Peroxisome proliferator-activated receptor gamma (Homo sapiens) (UniProt P37231); assay: qHTS assay to identify small molecule antagonists of the peroxisome proliferator-activated receptor gamma (PPARg) signaling pathway (AID 743191; calls by dose curve; further: nearly all actives have a fitted effect of over 30% in size; further: potency means the concentration at half of the fitted maximal effect)
Method in brief: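 GeneBLAzer PPARg UAS-bla HEK293H cells carrying a UAS-driven beta-lactamase reporter were plated at 3000 cells/well, preincubated 5 h at 37C, then given compound for 17 h at 37C; LiveBLAzer B/G FRET substrate was read after 1 h at room temperature.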

[14] = qHTS assay to identify small molecule antagonists of the peroxisome proliferator-activated receptor gamma (PPARg) signaling pathway - cell viability counter screen (AID 743194); further: nearly all actives have a fitted effect of over 55% in size
Method in brief: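 PPARg-UAS-bla HEK293H cells were plated, rested 5 h at 37 C, then treated with compounds plus rosiglitazone (50 nM final) for 17 h at 37 C; viability was then read by CellTiter-Glo luminescence after 30 min at room temperature.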

[15] = qHTS assay for small molecule agonists of the antioxidant response element (ARE) signaling pathway (AID 743202; active means well fitted activation curve with a large enough effect in the signal ratio in the repeat runs, not every such curve was filed as active; inconclusive means weak or mixed curves, or effect the other way; inactive means no such curve, though single readings can be large or run the other way; the % refers to the signal ratio; further: potency means the concentration at half of the fitted maximal effect)
Method in brief: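 Read-out: LiveBLAzer B/G FRET substrate fluorescence after 2 h at room temperature, following 16 h compound treatment at 37 C of HepG2 cells carrying an ARE-driven beta-lactamase reporter.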

[16] = qHTS assay for small molecule agonists of the antioxidant response element (ARE) signaling pathway - cell viability counter screen (AID 743203; calls by dose curve; further: nearly all actives have a fitted effect of over 55% in size; further: potency means the concentration at half of the fitted maximal effect)
Method in brief: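 Cells (ARE-bla HepG2, 2,000/well) receive DMSO-dissolved compounds after a 5 hrs rest. Plates incubate 16 hrs at 37C/5% CO2. CellTiter-Glo luminescence is then recorded after 30 min at room temperature.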

[17] = qHTS assay for small molecule activators of the heat shock response signaling pathway - cell viability counter screen (AID 743209); further: nearly all actives have a fitted effect of over 50% in size
Method in brief: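 Quantitative HTS format, Tox21 10K library. HeLa cells carrying an HSE-driven beta-lactamase reporter were treated 5 h at 37 C, then assessed for viability by CellTiter-Glo luminescence.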

[18] = qHTS assay for small molecule activators of the heat shock response signaling pathway (AID 743210; active means well fitted activation curve with a large enough effect in the signal ratio in the repeat runs, with a control signal flat, not every such curve was filed as active; inconclusive means weak or mixed curves; the % refers to the signal ratio; further: series mostly up to about 63 µM)
Method in brief: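 HSE-bla HeLa cells (beta-lactamase reporter under heat shock response elements) were exposed to compounds for 5 h at 37 C, then loaded with LiveBLAzer B/G FRET substrate for 2.5 h at room temperature before fluorescence reading.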

[19] = qHTS assay to identify small molecule antagonists of the estrogen receptor alpha (ER-alpha) signaling pathway using the BG1 cell line (AID 743080; calls by dose curve;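 further: BG1 cells stimulated with 17beta-estradiol alongside compound; series mostly up to about 70 µM; nearly all actives have a fitted effect of over 25% in size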)
Method in brief: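 Luminescence from a 4×ERE-luciferase reporter in BG1-Luc-4E2 cells served as read-out. Cells, pre-cultured 5 days in stripped-serum phenol-red-free medium, were exposed to compound with 17beta-estradiol co-stimulation for 21.5 h at 37 C.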

[20] = biological target: Aryl hydrocarbon receptor (Homo sapiens) (UniProt P35869); assay: qHTS assay to identify small molecule that activate the aryl hydrocarbon receptor (AhR) signaling pathway (AID 743085);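 further: HG2L7.5c1 human HepG2 liver cells with stably integrated DRE-driven firefly reporter; series mostly up to about 70 µM; nearly all actives have a fitted effect of over 15% in size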
Method in brief: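 Cell line HG2L7.5c1 (human hepatoma, 20× DRE-luc). Plated, 5 h 37C, compound/DMSO added, 24 h 37C. CellTiter-Fluor 30 min 37C → fluorescence; then ONE-Glo 30 min RT → luminescence.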

Chain of Peroxisome proliferator-activated receptor gamma (Homo sapiens) (P37231 whole entry, looked up): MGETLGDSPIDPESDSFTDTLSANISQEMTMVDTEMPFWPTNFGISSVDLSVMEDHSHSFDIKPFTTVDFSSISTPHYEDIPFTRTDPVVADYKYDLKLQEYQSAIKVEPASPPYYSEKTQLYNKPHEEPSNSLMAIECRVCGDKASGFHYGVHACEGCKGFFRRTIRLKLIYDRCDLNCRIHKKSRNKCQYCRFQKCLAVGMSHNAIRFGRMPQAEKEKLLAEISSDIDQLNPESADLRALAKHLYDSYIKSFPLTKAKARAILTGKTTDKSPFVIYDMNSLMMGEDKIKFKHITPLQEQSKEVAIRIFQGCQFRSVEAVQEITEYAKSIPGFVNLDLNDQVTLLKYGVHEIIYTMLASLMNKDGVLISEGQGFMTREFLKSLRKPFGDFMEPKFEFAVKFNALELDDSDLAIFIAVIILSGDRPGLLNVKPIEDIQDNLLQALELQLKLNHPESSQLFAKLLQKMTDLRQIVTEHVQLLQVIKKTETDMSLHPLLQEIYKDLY
Chain of Estrogen receptor (Homo sapiens) (P03372 whole entry, looked up): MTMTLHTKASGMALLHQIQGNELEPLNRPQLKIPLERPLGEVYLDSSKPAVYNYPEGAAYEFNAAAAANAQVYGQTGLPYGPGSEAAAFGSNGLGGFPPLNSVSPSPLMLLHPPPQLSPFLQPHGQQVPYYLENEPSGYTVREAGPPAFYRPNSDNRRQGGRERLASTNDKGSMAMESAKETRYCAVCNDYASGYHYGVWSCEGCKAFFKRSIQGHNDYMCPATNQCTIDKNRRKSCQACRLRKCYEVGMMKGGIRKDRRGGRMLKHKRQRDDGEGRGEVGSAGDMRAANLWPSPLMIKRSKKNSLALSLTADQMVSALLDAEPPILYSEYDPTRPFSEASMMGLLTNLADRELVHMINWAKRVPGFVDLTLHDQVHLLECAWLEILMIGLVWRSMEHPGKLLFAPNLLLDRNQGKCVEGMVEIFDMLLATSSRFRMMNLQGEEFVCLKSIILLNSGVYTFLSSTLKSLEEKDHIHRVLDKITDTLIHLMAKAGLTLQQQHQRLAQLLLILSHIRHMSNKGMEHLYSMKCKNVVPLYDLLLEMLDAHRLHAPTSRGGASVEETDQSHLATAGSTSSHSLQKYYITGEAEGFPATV
Chain of Aryl hydrocarbon receptor (Homo sapiens) (P35869 whole entry, looked up): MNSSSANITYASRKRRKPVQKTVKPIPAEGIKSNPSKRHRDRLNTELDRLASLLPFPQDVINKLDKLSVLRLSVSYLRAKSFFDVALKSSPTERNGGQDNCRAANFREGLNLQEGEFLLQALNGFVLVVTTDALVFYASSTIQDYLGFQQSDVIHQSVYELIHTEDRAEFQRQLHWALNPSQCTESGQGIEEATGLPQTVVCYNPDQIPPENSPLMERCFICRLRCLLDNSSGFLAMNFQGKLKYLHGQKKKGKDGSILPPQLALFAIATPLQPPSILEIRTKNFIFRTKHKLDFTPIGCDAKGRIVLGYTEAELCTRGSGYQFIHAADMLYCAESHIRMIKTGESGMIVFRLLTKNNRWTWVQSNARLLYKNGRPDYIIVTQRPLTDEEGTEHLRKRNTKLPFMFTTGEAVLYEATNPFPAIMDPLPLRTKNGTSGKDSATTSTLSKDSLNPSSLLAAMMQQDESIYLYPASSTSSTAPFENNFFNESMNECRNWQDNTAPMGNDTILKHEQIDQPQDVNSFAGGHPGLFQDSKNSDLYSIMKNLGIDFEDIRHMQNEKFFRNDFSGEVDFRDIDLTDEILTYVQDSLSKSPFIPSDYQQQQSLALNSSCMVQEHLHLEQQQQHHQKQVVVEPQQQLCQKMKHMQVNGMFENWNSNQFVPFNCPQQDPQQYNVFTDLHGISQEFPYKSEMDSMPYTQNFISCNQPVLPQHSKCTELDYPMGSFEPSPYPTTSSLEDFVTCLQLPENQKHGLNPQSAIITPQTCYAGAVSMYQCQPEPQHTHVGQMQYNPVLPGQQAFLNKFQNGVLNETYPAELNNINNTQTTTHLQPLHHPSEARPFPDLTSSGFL
Chain of Aromatase (Homo sapiens) (P11511 whole entry, looked up): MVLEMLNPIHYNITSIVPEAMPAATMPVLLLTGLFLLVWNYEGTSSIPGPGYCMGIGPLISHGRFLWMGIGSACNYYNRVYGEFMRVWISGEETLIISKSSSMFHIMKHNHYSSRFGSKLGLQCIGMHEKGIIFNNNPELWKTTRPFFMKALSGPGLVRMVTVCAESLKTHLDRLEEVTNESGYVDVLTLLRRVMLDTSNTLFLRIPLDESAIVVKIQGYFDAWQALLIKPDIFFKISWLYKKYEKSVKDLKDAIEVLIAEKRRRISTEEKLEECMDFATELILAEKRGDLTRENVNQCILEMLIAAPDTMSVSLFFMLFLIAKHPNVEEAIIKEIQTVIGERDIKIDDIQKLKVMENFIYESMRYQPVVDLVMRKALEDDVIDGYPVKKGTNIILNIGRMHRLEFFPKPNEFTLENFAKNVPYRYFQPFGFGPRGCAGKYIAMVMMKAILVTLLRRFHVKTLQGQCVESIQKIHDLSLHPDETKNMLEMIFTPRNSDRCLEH

SMILES | Potency [1] | Potency [2] | Potency [3] | Potency [4] | Potency [5] | Potency [6] | Potency [7] | Potency [8] | Potency [9] | Potency [10] | Potency [11] | Potency [12] | Potency [13] | Potency [14] | Potency [15] | Potency [16] | Potency [17] | Potency [18] | Potency [19] | Potency [20]
Cc1ccc(-c2cc(C(F)(F)F)nn2-c2ccc(S(N)(=O)=O)cc2)cc1 | 26.6 µM (active) and 48.4 µM (active) | 23.7 µM (active) and 30.5 µM (active) and 54.5 µM (active) | inactive | inactive and 54.9 µM [inconclusive] (active) | inactive and 43.5 µM (active) | 23.9 µM [activator] (active) and inactive | 7.5 µM (active) | inactive | 29.8 µM (active) and 30.5 µM (active) | inactive and 54.3 µM (active) | inactive | inactive | inactive | inactive | 26.6 µM (active) | 61.1 µM (active) and inactive | inactive | inactive | – | –
O=C(OCc1ccccc1)c1ccc(O)cc1 | inactive | inactive | inactive | inactive | inactive | 54.9 µM [inconclusive] (active) | 10.6 µM (active) and 12.2 µM (active) | inactive | inactive | inactive | inactive | inactive | 43.6 µM (active) | inactive | inactive | inactive | – | inactive | – | –
CC(=O)CC(C)=O | inactive | inactive | inactive | inactive | inactive | inactive | inactive | inactive | inactive | inactive | inactive | inactive | – | inactive | inactive | inactive | – | inactive | inactive | inactive
O=C1NCC2(CCN(CCc3ccccc3)CC2)O1 | inactive | inactive | inactive | inactive | inactive | inactive | 29.8 µM (active) | inactive | inactive | inactive | inactive | inactive | inactive | inactive | inactive | inactive | – | inactive | – | inactive
CC1COC(=O)O1 (stereo unspecified) | inactive | inactive | inactive | inactive | inactive | inactive | inactive | inactive | inactive | inactive | inactive | inactive | inactive | inactive | inactive | inactive | inactive | inactive | – | inactive
OCC(CO)N[C@H]1C[C@](O)(CO)[C@@H](O)[C@H](O)[C@H]1O | inactive | inactive | inactive | inactive | inactive | inactive | inactive | inactive | inactive | inactive | inactive | inactive | inactive | inactive | – | inactive | inactive | inactive | – | inactive
CCCCN(CCO)CCCC | inactive | inactive | inactive | inactive | inactive | inactive | inactive | inactive | inactive | inactive | inactive | inactive | inactive | inactive | inactive | inactive | inactive | inactive | inactive | –
CCC(C)(Oc1ccc(C2(c3ccc(OC(C)(CC)C(=O)O)cc3)CCCCC2)cc1)C(=O)O (stereo unspecified) | inactive | inactive | inactive | inactive | inactive | inactive | inactive | inactive | inactive | inactive | inactive | inactive | inactive | inactive | inactive | inactive | – | inactive | – | inactive
CO[Si](OC)(OC)c1ccccc1 | inactive | inactive | inactive | inactive | inactive | inactive | inactive | inactive | inactive | inactive | inactive | inactive | – | inactive | – | inactive | – | inactive | inactive | –
O=C(O)c1cccc(C(=O)O)c1 | inactive | inactive | inactive | inactive | inactive | inactive | inactive | inactive | inactive | inactive | inactive | inactive | inactive | inactive | – | inactive | inactive | inactive | inactive | inactive
NCCCCCC(=O)O | inactive | inactive | inactive | inactive | inactive | inactive | inactive | inactive | inactive | inactive | inactive | inactive | inactive | inactive | inactive | inactive | inactive | inactive | – | inactive
CC(=O)N[C@@H](CS)C(=O)O | inactive | inactive | inactive | inactive | inactive | inactive | inactive | inactive | inactive | inactive | inactive | inactive | inactive | inactive | inactive | inactive | inactive | inactive | inactive | –
CC(C)(O)CCC(C)(C)O | inactive | inactive | inactive | inactive | inactive | inactive | inactive | inactive | inactive | inactive | inactive | inactive | – | inactive | inactive | inactive | – | inactive | inactive | inactive
